# In PubChem BioAssay (NCI):
# The panel holds about 83,000 compounds, 20% with a hit somewhere; the sample as a whole holds those more often.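 Method: cells in 96-well plates; compound added at one concentration; 48 h incubation; percent growth measured; values under 10 scored active.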 A number with no mark means an inactive call. Calls of active or inactive are those of the source.
# Tested on: NCI-H460 lung
# Assay: NCI-60 one-dose screen, 48 h (100 = growth as untreated, 0 = no growth, -100 = all killed)
# Details: 10 µM unless noted
# Method: Growth inhibition of the NCI-H460 human Non-Small Cell Lung tumor cell line is measured as a screen for anti-cancer activity. Cells are grown in 96 well plates and exposed to the test compound for 48 hours. Compounds are tested at a single concentration, which is 10^-5 M for most compounds. The reported endpoint is percent growth (GI% or GIPRCNT), where numbers from 0 - 100% represent growth inhibition, and numbers from -100% - 0 represent cell death. For example, a value of 40 represents 60% growth inhibition. A value of 0 means no net growth occurred over the course of the experiment. A value of -40 indicates 40% of cells at the beginning of the experiment died by the end of the experiment. A value of -100 means all cells are dead at the end of the experiment.
# NCI-60 Human Tumor Cell Lines Screen was performed using the standard one-dose NCI protocol, which is described in more detail at https://dtp.cancer.gov/discovery_development/nci-60/default.htm.
# Compounds with GIPRCNT values below 10 were considered active. Activity score was based on GIPRCNT using the following formula: […]
# Score is 0 for GIPRCNT values of 100 or above, 50 for GIPRCNT values of 0, and 100 for GIPRCNT values of -100.
row,Compound,growth
1,COc1ccc(/C(C)=C(\c2ccc(OCCN3CCCCCC3)cc2)c2ccc(OC(=O)c3ccccc3)cc2)cc1,10.2%
2,CC(=O)Nc1c(Cl)cc(Cl)c2c1Cc1cc([N+](=O)[O-])ccc1-2,86.6%
3,CN1C(=O)/C(=C/c2ccc(C(=O)Nc3ncc(Cc4ccc(F)cc4)s3)cc2)SC1=S,20.2%
4,COc1ccc(-c2ccc(-c3ccc(C(=N)N)cn3)s2)cc1,-22.6% (active)
5,CC(C)c1ccc(C(=O)Nc2sc3cc(O)ccc3c2C#N)cc1,23%
6,Cc1ccc(/C=C2\CN(C(=O)C(Cl)Cl)C/C(=C\c3ccc(C)cc3)C2=O)cc1,-56.1% (active)
7,O=C(Nc1nc(C(=O)N2CCN(C(c3ccccc3)c3ccccc3)CC2)cs1)c1ccc(NC2CCCCC2)c([N+](=O)[O-])c1,99.6%
8,COc1ccc(/C=C/C(=O)c2ccc(NC(=O)CSc3nnc(-c4cc(-c5ccccc5)nc5ccccc45)n3-c3ccccc3)cc2)cc1,107%
9,COc1ccc(-c2cc(-c3ccc(OC)cc3)nc(NCCCNc3ccnc4cc(Cl)ccc34)n2)cc1,-39.5% (active)
10,C#CC#CC#CC#CC#CC#CC#CC#CCC1OCC(COC(=O)O[C@@H](C(=O)O[C@H]2C[C@@]3(O)[C@@H](OC(=O)c4ccccc4)[C@@H]4[C@]5(OC(C)=O)CO[C@@H]5C[C@H](O)[C@@]4(C)C(=O)[C@H](OC(C)=O)C(=C2C)C3(C)C)[C@@H](NC(=O)c2ccccc2)c2ccccc2)O1 (stereo not given in full),5.88% (active)
11,c1ccc(CNc2ccc3nc(CCC4CCCCC4)[nH]c3c2)cc1,78.1%
12,COc1ccc(OC)c(Nc2nnc(-c3ccc(Cl)cc3)o2)c1,18.8%
13,CC(O)c1ncc(/C=C2\SC(=S)N(Cc3ccccc3)C2=O)s1 (stereo not given),104%
14,N=c1c2c(=N)n3c(nc2nc2n1-c1ccccc1Sc1ccccc1-2)sc1cc(Cl)ccc13,13.8%
15,CNCc1cccc2c1OCCOCCN(C)C(=O)CN(C)S(=O)(=O)c1ccc(cc1)-c1cnc(N)c(n1)C(=O)N2,-40.9% (active)
16,C/C(C=O)=C\c1ccc2c(c1)OCO2,118%
17,CCNCc1ccc(O)c2ncccc12,20%
18,Cn1ncc2ccc(-c3nc(-c4ccccc4)[nH]c3-c3n[nH]c(=O)n3C3CC3)cc21,99.4%
19,Cc1nc2sc(C(=O)Nc3ccc(Cl)cc3)c(N)c2cc1C(O)c1ccccc1 (stereo not given),17.4%
20,N=C(N)c1ccc(-c2ccc(-c3ccc(Cl)cc3)o2)o1,-72.3% (active)

row,Compound,growth
1,COc1ccc(Cn2cc(C(=O)N=Nc3c(O)[nH]c4c(Cl)cccc34)nn2)cc1,99.7%
2,Cn1cc(-c2csc(-c3cn(C)c4ccc(Br)cc34)n2)c2cnccc21,-76.4% (active)
3,CN(C)Cc1ccc(C(=O)Nc2ccc3ncnc(Nc4ccc(Oc5cccc(F)c5)c(Cl)c4)c3c2)cc1,-74.3% (active)
4,O=C1NC(=C(Cl)Cl)/C(=N/S(=O)(=O)NCCc2c[nH]c3ccccc23)N1,66.8%
5,CC[C@]12C=CCN3CC[C@@]4(c5ccc(OC)cc5N(C)[C@H]4[C@@](O)(C(=O)OC)[C@@H]1OC(=O)CCCN1CCOCC1)[C@@H]32,111%
6,NC(CSC(c1ccccc1)(c1ccccc1)c1ccc2c(c1)OCO2)C(=O)O (stereo not given),7.27% (active)
7,CCOC(=O)c1c(-c2ccccc2)n2c(=O)cc(C)c3c(O)c(O)cc1c32,20.3%
8,FC(F)(F)c1[nH]ncc1-c1nc2c(N3CCCCC3)cc3[nH]ncc3c2c2c1CCCC2,3.42% (active)
9,N=c1sc(Cc2cc(Cl)ccc2Cl)cn1CC(=O)c1ccccc1,20.3%
10,CCCCCCCCCCCCCCCCCCOc1ccccc1CC(=O)OCC[N+]1(C)CCOCC1,69.2%
11,COCC[C@H]1CCC/C=C/[C@@H]2C[C@H](O)C[C@H]2[C@H](O)/C=C/C(=O)O1,15.1%
12,Nc1c(C(=O)Nc2cccc3ncccc23)sc2nc3c(cc12)C(=O)CCC3,19.9%
13,Cn1cc(-c2ccc3cc(-c4ccc(CC(=O)Nc5cc(C(C)(C)C)on5)cc4)cnc3c2)cn1,-3.39% (active)
14,O=C(N/N=C/c1ccc([N+](=O)[O-])cc1)c1ccc2nc(-c3ccc(Cl)cc3)[nH]c2c1,5.44% (active)
15,NC(=O)OCCn1cc(-c2nc(-c3c[nH]c4ncccc34)cs2)c2ccccc21,17.8%
16,CC1(C)OC(=O)C(=Cc2cccc(Br)c2)C(=O)O1,105%
17,Cc1ccc(C)n1/C=C/n1c(C)ccc1C,110%
18,CC[C@@H](c1ccc2cc(OC)ccc2c1)C(C)(C)C(=O)F,106%
19,O=c1[nH]cnc2c1C(c1ccc(Br)cc1)c1sc3c(F)cccc3c1O2 (stereo not given),94.7%
20,CCCCCCCCn1ccc2cc(NC(=O)Cn3cc(CN4CCCCCC4)nn3)ccc21,-58.7% (active)
